Experimental data reported in publication PMC12820563, “FoxP3 forms a head-to-head dimer in vivo and stabilizes its multimerization on adjacent microsatellites”.
The full ranking holds about 16,000 sequences; the median of “rpm ratio (pull-down/input)” is about 0.5, and the highest 2% start at about 5.5. The sample holds the highest values, similar sequences and a random draw of the others, so the mix is not that of the screen.

Target: T1, MBP-FoxP3dN (Mus musculus, UniProt Q99JB6 188-423)
T1 sequence: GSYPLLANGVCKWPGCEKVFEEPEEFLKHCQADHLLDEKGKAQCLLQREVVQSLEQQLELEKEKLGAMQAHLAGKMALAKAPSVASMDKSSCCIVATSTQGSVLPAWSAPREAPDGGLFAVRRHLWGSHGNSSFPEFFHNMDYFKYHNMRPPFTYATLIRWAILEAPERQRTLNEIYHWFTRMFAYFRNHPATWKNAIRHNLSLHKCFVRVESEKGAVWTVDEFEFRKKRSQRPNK
Test: PD-seq (MBP pull-down with sequencing); 20 mM Tris-HCl pH 7.5, 100 mM NaCl, 1.5 mM MgCl2, 0.4 uM protein, 0.1 uM dsDNA library, 30 min, room temperature, amylose pull-down; high values mean tight binding
Details: protein: recombinant; tags: His6-MBP; chain copies: 2; dsDNA, one strand shown
Outline: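 Amylose resin was used to capture complexes formed during 30 min at room temperature in Tris pH 7.5 buffer with NaCl and MgCl2 between 0.4 µM His6-MBP-tagged mouse FoxP3 or FoxP1 fragment lacking the N-terminus, expressed in E. coli, and 0.1 µM Klenow-filled double-stranded degenerate DNA library. After three washes, the DNA was released with proteinase K, barcoded by PCR and sequenced on Illumina. Binding is pooled-replicate reads-per-million enrichment, pull-down over input.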

Sequence	binding signal
GATGATTGTTCTCCCAGCTGATGAATTGTATCCTTCGAGTAAACAAATTTTCCTAATCTTTCTGTTCAAGCGCCATCTAC	1.61 RPM ratio (pull-down/input)
GATGATTGTTCTCCCAGCTGATGAATTATGACACTCGAGTAAACAAATTTTCCTAATCTTTCTGTTCAAGCGCCATCTAC	2.61 RPM ratio (pull-down/input)
GATGATTGTTCTCCCAGCTGATGAATTATTTTGTTCGAGTAAACAAATTTTCCTAATCTTTCTGTTCAAGCGCCATCTAC	1.15 RPM ratio (pull-down/input)
GATGATTGTTCTCCCAGCTGATGAATTGGCGTCCTCGAGTAAACAAATTTTCCTAATCTTTCTGTTCAAGCGCCATCTAC	1.06 RPM ratio (pull-down/input)
GATGATTGTTCTCCCAGCTGATGAATTGTCATCCTCGAGTAAACAAATTTTCCTAATCTTTCTGTTCAAGCGCCATCTAC	0.941 RPM ratio (pull-down/input)
GATGATTGTTCTCCCAGCTGATGAATTTTTTATCTCGAGTAAACAAATTTTCCTAATCTTTCTGTTCAAGCGCCATCTAC	0.243 RPM ratio (pull-down/input)
GATGATTGTTCTCCCAGCTGATGAATTCGTGGCATCGAGTAAACAAATTTTCCTAATCTTTCTGTTCAAGCGCCATCTAC	1.13 RPM ratio (pull-down/input)
GATGATTGTTCTCCCAGCTGATGAATTGGCTGAATCGAGTAAACAAATTTTCCTAATCTTTCTGTTCAAGCGCCATCTAC	0.239 RPM ratio (pull-down/input)
GATGATTGTTCTCCCAGCTGATGAATTGGCGACGTCGAGTAAACAAATTTTCCTAATCTTTCTGTTCAAGCGCCATCTAC	0.41 RPM ratio (pull-down/input)
GATGATTGTTCTCCCAGCTGATGAATTGTATATATCGAGTAAACAAATTTTCCTAATCTTTCTGTTCAAGCGCCATCTAC	3.21 RPM ratio (pull-down/input)
GATGATTGTTCTCCCAGCTGATGAATTCGCCATGTCGAGTAAACAAATTTTCCTAATCTTTCTGTTCAAGCGCCATCTAC	0.854 RPM ratio (pull-down/input)
GATGATTGTTCTCCCAGCTGATGAATTACGGCCATCGAGTAAACAAATTTTCCTAATCTTTCTGTTCAAGCGCCATCTAC	1.15 RPM ratio (pull-down/input)
GATGATTGTTCTCCCAGCTGATGAATTGTTTGGGTCGAGTAAACAAATTTTCCTAATCTTTCTGTTCAAGCGCCATCTAC	4.43 RPM ratio (pull-down/input)
GATGATTGTTCTCCCAGCTGATGAATTTATTGGTTCGAGTAAACAAATTTTCCTAATCTTTCTGTTCAAGCGCCATCTAC	5.89 RPM ratio (pull-down/input)
GATGATTGTTCTCCCAGCTGATGAATTACGCAACTCGAGTAAACAAATTTTCCTAATCTTTCTGTTCAAGCGCCATCTAC	6.03 RPM ratio (pull-down/input)
GATGATTGTTCTCCCAGCTGATGAATTGCTGTTTTCGAGTAAACAAATTTTCCTAATCTTTCTGTTCAAGCGCCATCTAC	2.65 RPM ratio (pull-down/input)
GATGATTGTTCTCCCAGCTGATGAATTTATCCGTTCGAGTAAACAAATTTTCCTAATCTTTCTGTTCAAGCGCCATCTAC	0.58 RPM ratio (pull-down/input)

Sequence	binding signal
GATGATTGTTCTCCCAGCTGATGAATTTGTATTCTCGAGTAAACAAATTTTCCTAATCTTTCTGTTCAAGCGCCATCTAC	5.9 RPM ratio (pull-down/input)
GATGATTGTTCTCCCAGCTGATGAATTATGTAATTCGAGTAAACAAATTTTCCTAATCTTTCTGTTCAAGCGCCATCTAC	3.03 RPM ratio (pull-down/input)
GATGATTGTTCTCCCAGCTGATGAATTGTATGTGTCGAGTAAACAAATTTTCCTAATCTTTCTGTTCAAGCGCCATCTAC	3.75 RPM ratio (pull-down/input)
GATGATTGTTCTCCCAGCTGATGAATTGACAATGTCGAGTAAACAAATTTTCCTAATCTTTCTGTTCAAGCGCCATCTAC	0.506 RPM ratio (pull-down/input)
GATGATTGTTCTCCCAGCTGATGAATTGTCGCATTCGAGTAAACAAATTTTCCTAATCTTTCTGTTCAAGCGCCATCTAC	6.14 RPM ratio (pull-down/input)
GATGATTGTTCTCCCAGCTGATGAATTGTGTATTTCGAGTAAACAAATTTTCCTAATCTTTCTGTTCAAGCGCCATCTAC	5.82 RPM ratio (pull-down/input)
GATGATTGTTCTCCCAGCTGATGAATTTCATACATCGAGTAAACAAATTTTCCTAATCTTTCTGTTCAAGCGCCATCTAC	0.449 RPM ratio (pull-down/input)
GATGATTGTTCTCCCAGCTGATGAATTCAACAACTCGAGTAAACAAATTTTCCTAATCTTTCTGTTCAAGCGCCATCTAC	0.576 RPM ratio (pull-down/input)
GATGATTGTTCTCCCAGCTGATGAATTAAACCTTTCGAGTAAACAAATTTTCCTAATCTTTCTGTTCAAGCGCCATCTAC	0.318 RPM ratio (pull-down/input)
GATGATTGTTCTCCCAGCTGATGAATTGGTACGCTCGAGTAAACAAATTTTCCTAATCTTTCTGTTCAAGCGCCATCTAC	0.466 RPM ratio (pull-down/input)
GATGATTGTTCTCCCAGCTGATGAATTCTTTCCCTCGAGTAAACAAATTTTCCTAATCTTTCTGTTCAAGCGCCATCTAC	0.206 RPM ratio (pull-down/input)
GATGATTGTTCTCCCAGCTGATGAATTCGCATTGTCGAGTAAACAAATTTTCCTAATCTTTCTGTTCAAGCGCCATCTAC	3.91 RPM ratio (pull-down/input)
GATGATTGTTCTCCCAGCTGATGAATTGTTATTTTCGAGTAAACAAATTTTCCTAATCTTTCTGTTCAAGCGCCATCTAC	4.89 RPM ratio (pull-down/input)
GATGATTGTTCTCCCAGCTGATGAATTGTGCCTTTCGAGTAAACAAATTTTCCTAATCTTTCTGTTCAAGCGCCATCTAC	6.1 RPM ratio (pull-down/input)
GATGATTGTTCTCCCAGCTGATGAATTGTAATCTTCGAGTAAACAAATTTTCCTAATCTTTCTGTTCAAGCGCCATCTAC	0.84 RPM ratio (pull-down/input)
GATGATTGTTCTCCCAGCTGATGAATTCCCCGCATCGAGTAAACAAATTTTCCTAATCTTTCTGTTCAAGCGCCATCTAC	0.735 RPM ratio (pull-down/input)
